One may read the AC50 as the midpoint of the concentration-response curve, whichever way the signal moves.

The nature of test [1]: ATG_E_Box_CIS: Attagene CIS-FACTORIAL HepG2 Assay for human Enhancer Box (E-box) (AID 2282936). Particulars: HepG2 E-box cis-reporter transcription, actives raise or lower the signal. The method, boiled down: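 E-box-driven reporter transcripts measured in transiently transfected HepG2 after 24 h exposure: RNA reverse-transcribed, PCR-amplified, fluorescently labelled, digested and resolved by capillary electrophoresis. Gain or loss relative to DMSO.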

Test [2] is described as follows: ATG_M_61_CIS: Attagene CIS-FACTORIAL HepG2 Assay for M61 Transcription Factor (Internal Marker) (AID 2282937). The settings on record: HepG2 Attagene CIS-FACTORIAL M61 internal marker reporter; actives raise or lower the signal. The procedure, abridged:
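Fluorescence from labelled cDNA fragments, separated by capillary electrophoresis, quantifies reporter induction. HepG2 cells bearing transiently transfected cis-promoter MRTUs were incubated with test chemical for 24 h; DMSO defined baseline for gain/loss fitting.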

Test [3] in a line: ATG_EGR_CIS: Attagene CIS-FACTORIAL HepG2 Assay for human Early Growth Response 1 (EGR1) (AID 2282938). The settings on record: HepG2 Attagene CIS-FACTORIAL EGR reporter mRNA; actives raise or lower the signal. The method, boiled down:
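Cell-based multiplex transcription assay: HepG2 carrying transfected cis-element reporter units, 24 h chemical treatment. Fluorescence from capillary electrophoresis of RT-PCR products gives mRNA levels; fitting is bidirectional relative to DMSO.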

The nature of test [4]: ATG_ERE_CIS: Attagene CIS-FACTORIAL HepG2 Assay for Estrogen Response Element (ERE) (AID 2282940). The settings on record: HepG2 ERE cis-reporter, Attagene RNA transcript; actives raise or lower the signal. The method, boiled down:
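Human liver cells (HepG2) bearing transiently transfected, promoter-regulated reporter units were exposed 24 h. Reporter mRNA induction was detected by capillary electrophoresis of labelled RT-PCR products and fitted bidirectionally to DMSO.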

Test [5] can be described thus: ATG_Ets_CIS: Attagene CIS-FACTORIAL HepG2 Assay for human Erythroblast Transformation Specific (ETS) (AID 2282941). The settings on record: HepG2 ETS cis-reporter transcription, actives raise or lower the signal. The procedure, abridged:
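Cis-regulated reporter mRNA induction in HepG2 (transient transfection), 24 h exposure, RT-PCR plus capillary electrophoresis detection; DMSO serves as negative control and baseline.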

Test [6] addresses Hepatocyte nuclear factor 3-beta (Homo sapiens) (UniProt Q9Y261). Description: ATG_FoxA2_CIS: Attagene CIS-FACTORIAL HepG2 Assay for human Forkhead box A2 (FOXA2) (AID 2282942). The settings on record: HepG2 cis-reporter transcription factor activity, 24 h; actives raise or lower the signal. The procedure, abridged:
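In transiently transfected human HepG2 cells, promoter-driven reporter mRNA levels after 24 h chemical exposure are determined via RT-PCR with capillary electrophoresis. DMSO serves as baseline for bidirectional fitting.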

The nature of test [7]: ATG_FoxO_CIS: Attagene CIS-FACTORIAL HepG2 Assay for human Forkhead box O (FoxO) (AID 2282943). Particulars: HepG2 Attagene cis-reporter, FoxO element, mRNA; actives raise or lower the signal. The procedure, abridged:
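HepG2, transient MRTU transfection (cis element, endogenous TFs). Dose 24 h. TriZol RNA → oligo(dT) RT → PCR → 6-FAM primer extension → HpaI cut → CE. Gain/loss vs DMSO.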

Test [8] is described as follows: ATG_GATA_CIS: Attagene CIS-FACTORIAL HepG2 Assay for human GATA Binding Protein (AID 2282944). The settings on record: HepG2 GATA cis-element reporter, Attagene multiplex mRNA; actives raise or lower the signal. The method, boiled down:
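Transfected cis-reporter HepG2 cells were treated with chemicals for 24 hours. Total RNA was then converted to cDNA, amplified with reporter-specific primers and analysed by fluorescent capillary electrophoresis, using DMSO-treated wells as baseline.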

Test [9] can be described thus: ATG_GLI_CIS: Attagene CIS-FACTORIAL HepG2 Assay for human Zinc Finger Protein GLI1 (AID 2282945). Particulars: HepG2, Attagene cis-factorial reporter mRNA, GLI element; actives raise or lower the signal. The procedure, abridged:
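Bidirectional curve fits relative to DMSO, using reporter mRNA levels from RT-PCR plus capillary electrophoresis. Cells were HepG2 transiently carrying cis-regulated reporter constructs, harvested 24 h after dosing.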

Test [10] addresses Bile acid receptor (Homo sapiens) (UniProt Q96RI1). Description: ATG_IR1_CIS: Attagene CIS-FACTORIAL HepG2 Assay for human Nuclear Receptor Subfamily 1 Group H Member 4 (NR1H4), IR1 submotif (AID 2282946). Particulars: IR1 reporter transcription, actives raise or lower the signal. The method, boiled down: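 HepG2 cells transiently transfected with multiplexed cis-element reporter units read endogenous transcription factor activity. After 24 h compound exposure, reporter mRNA was quantified by RT-PCR, fluorescent labelling, HpaI digestion and capillary electrophoresis; bidirectional fitting versus DMSO baseline.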

A short description of test [11]: ATG_GRE_CIS: Attagene CIS-FACTORIAL HepG2 Assay for human Glucocorticoid Response Elements (GRE) (AID 2282947). Particulars: HepG2 GRE cis-reporter, Attagene multiplex mRNA; actives raise or lower the signal. The procedure, abridged: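 Reporter transcripts read by RT-PCR with capillary electrophoresis fluorescence after a 24 h chemical exposure of HepG2 cells transiently transfected with multiple cis-element reporter units. Gain or loss fitted against DMSO.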

Test [12] is described as follows: ATG_ISRE_CIS: Attagene CIS-FACTORIAL HepG2 Assay for human Interferon Regulatory Factor 1 (IRF1) binding to an Interferon-Stimulated Response Element (ISRE) (AID 2282948). Particulars: HepG2 ISRE cis-reporter (Attagene), mRNA transcription readout; actives raise or lower the signal. The procedure, abridged:
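Multiplexed mRNA reporter readout in human liver HepG2 cells: cis-element-driven reporters transfected, compound added for 24 h, transcripts amplified, fluorescently labelled and sized by capillary electrophoresis; curve fitting bidirectional against DMSO.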

Test [13] in a line: ATG_M_32_CIS: Attagene CIS-FACTORIAL HepG2 Assay for M32 Transcription Factor (Internal Marker) (AID 2282949).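 Further: background control marker of the multiplexed CIS panel rather than a real target.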 Particulars: HepG2 Attagene cis-factorial M32 reporter, mRNA; actives raise or lower the signal. The procedure, abridged:
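HepG2 human liver cells transiently transfected with cis-promoter-driven multiple reporter transcription units, dosed 24 h. Reporter mRNA quantified by RT-PCR, FAM-labelled primer extension, HpaI digest and capillary electrophoresis; bidirectional fit versus DMSO baseline.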

Test [14] is described as follows: ATG_M_06_CIS: Attagene CIS-FACTORIAL HepG2 Assay for M06 Transcription Factor (Internal Marker) (AID 2282950). Particulars: HepG2 Attagene CIS-FACTORIAL M06 internal marker reporter; actives raise or lower the signal. The method, boiled down: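 Cells (HepG2, transiently carrying cis-driven reporter units) receive chemical for 24 h before RNA isolation. Reporter cDNA is PCR-amplified, FAM-labelled by primer extension, HpaI-digested and sized on a capillary analyser.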

The target of test [15] is Hypoxia-inducible factor 1-alpha (Homo sapiens) (UniProt Q16665). Description: ATG_HIF1a_CIS: Attagene CIS-FACTORIAL HepG2 Assay for human Hypoxia Inducible Factor 1 (HIF1A) (AID 2282951). The settings on record: HepG2 Attagene cis-factorial HIF1a reporter transcription; actives raise or lower the signal. The procedure, abridged:
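In this multiplexed cell assay, HepG2 cells bearing transfected cis reporters are dosed for 24 h and reporter mRNA is read by RT-PCR plus capillary electrophoresis; signal increases and decreases are both scored against DMSO.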

The target of test [16] is Hepatocyte nuclear factor 6 (Homo sapiens) (UniProt Q9UBC0). Description: ATG_HNF6_CIS: Attagene CIS-FACTORIAL HepG2 Assay for human Hepatocyte Nuclear Factor 6 (HNF6) (AID 2282952). Particulars: HepG2 Attagene cis-factorial HNF6 reporter transcription; actives raise or lower the signal. The method, boiled down:
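Using cis-element reporters in HepG2 liver cells, the assay tracks endogenous factor-driven transcription 24 h post-dosing. Signal comes from 6-FAM-labelled, HpaI-digested RT-PCR fragments, with gain or loss scored against DMSO.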

Test [17] deals with Heat shock factor protein 1 (Homo sapiens) (UniProt Q00613). Description: ATG_HSE_CIS: Attagene CIS-FACTORIAL HepG2 Assay for human Heat Shock Transcription Factor 1 (HSE) (AID 2282953). Particulars: HepG2 HSE cis-reporter, Attagene RNA transcription; actives raise or lower the signal. The method, boiled down: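 Liver-derived HepG2 cells carry transiently introduced multiple reporter units governed by cis promoters. Reporter RNA measured 24 h post-dose through reverse transcription, PCR amplification, fluorescent labelling and capillary electrophoresis, normalised to DMSO.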

Test [18] can be described thus: ATG_MRE_CIS: Attagene CIS-FACTORIAL HepG2 Assay for human Metal Responsive Element (MRE) (AID 2282954). Particulars: HepG2 MRE cis-reporter transcription, Attagene multiplex; actives raise or lower the signal. The method, boiled down:
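Endogenous MRE-dependent transcription read as reporter mRNA in transiently transfected human HepG2 cells at 24 h. RNA reverse-transcribed, PCR-amplified, labelled and resolved by capillary electrophoresis; gain or loss relative to DMSO.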

A short description of test [19]: ATG_PBREM_CIS: Attagene CIS-FACTORIAL HepG2 Assay for human Phenobarbital-responsive Enhancer Module (PBREM) (AID 2282955). The settings on record: HepG2 PBREM cis-reporter, Attagene multiplexed transcription; actives raise or lower the signal. The procedure, abridged: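 After a 24 h incubation with test chemical, transfected HepG2 cells yield total RNA; reporter-specific RT-PCR products are fluorescently labelled, HpaI-digested and resolved by capillary electrophoresis against ROX size standards.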

Active and inactive are the calls of the source. How the source made its calls: active means hit-call score of the fitted dose curve at least 0.9, where 1 is the maximum; inactive means score below 0.9.

Chain of Hepatocyte nuclear factor 3-beta (Homo sapiens) (Q9Y261 whole entry, looked up): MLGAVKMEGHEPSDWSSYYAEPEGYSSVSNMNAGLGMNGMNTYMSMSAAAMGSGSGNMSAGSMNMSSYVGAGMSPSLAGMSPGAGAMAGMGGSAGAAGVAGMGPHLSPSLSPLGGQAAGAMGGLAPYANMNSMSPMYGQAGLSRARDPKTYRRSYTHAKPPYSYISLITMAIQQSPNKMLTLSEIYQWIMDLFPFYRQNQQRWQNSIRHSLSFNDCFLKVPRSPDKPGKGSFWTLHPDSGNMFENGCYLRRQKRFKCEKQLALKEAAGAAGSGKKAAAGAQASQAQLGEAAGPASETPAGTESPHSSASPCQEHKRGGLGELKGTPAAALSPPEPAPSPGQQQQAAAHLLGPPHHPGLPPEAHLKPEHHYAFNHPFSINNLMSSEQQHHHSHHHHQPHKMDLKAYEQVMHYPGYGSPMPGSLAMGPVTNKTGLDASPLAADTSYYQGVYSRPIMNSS
Chain of Hypoxia-inducible factor 1-alpha (Homo sapiens) (Q16665 whole entry, looked up): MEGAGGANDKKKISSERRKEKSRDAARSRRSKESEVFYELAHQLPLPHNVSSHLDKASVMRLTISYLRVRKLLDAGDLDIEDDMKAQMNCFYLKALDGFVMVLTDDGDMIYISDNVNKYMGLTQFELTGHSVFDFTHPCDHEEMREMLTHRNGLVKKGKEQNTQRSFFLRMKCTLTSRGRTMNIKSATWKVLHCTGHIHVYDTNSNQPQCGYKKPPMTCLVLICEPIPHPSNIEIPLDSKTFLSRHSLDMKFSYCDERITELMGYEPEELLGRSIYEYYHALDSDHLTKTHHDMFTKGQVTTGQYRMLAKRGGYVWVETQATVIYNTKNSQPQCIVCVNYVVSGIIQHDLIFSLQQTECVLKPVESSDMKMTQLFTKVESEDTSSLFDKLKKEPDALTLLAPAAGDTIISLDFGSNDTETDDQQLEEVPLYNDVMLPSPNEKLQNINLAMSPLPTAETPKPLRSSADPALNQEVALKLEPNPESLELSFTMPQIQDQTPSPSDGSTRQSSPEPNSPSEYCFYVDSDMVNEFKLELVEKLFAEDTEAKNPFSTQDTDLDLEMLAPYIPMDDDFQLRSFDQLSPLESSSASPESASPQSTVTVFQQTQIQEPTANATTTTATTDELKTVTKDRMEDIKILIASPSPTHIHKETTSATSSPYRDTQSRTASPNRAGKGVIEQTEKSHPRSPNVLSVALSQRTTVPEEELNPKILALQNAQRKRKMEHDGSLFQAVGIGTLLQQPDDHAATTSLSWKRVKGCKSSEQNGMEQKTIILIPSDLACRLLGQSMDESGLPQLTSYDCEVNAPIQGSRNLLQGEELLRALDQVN
Chain of Bile acid receptor (Homo sapiens) (Q96RI1 whole entry, looked up): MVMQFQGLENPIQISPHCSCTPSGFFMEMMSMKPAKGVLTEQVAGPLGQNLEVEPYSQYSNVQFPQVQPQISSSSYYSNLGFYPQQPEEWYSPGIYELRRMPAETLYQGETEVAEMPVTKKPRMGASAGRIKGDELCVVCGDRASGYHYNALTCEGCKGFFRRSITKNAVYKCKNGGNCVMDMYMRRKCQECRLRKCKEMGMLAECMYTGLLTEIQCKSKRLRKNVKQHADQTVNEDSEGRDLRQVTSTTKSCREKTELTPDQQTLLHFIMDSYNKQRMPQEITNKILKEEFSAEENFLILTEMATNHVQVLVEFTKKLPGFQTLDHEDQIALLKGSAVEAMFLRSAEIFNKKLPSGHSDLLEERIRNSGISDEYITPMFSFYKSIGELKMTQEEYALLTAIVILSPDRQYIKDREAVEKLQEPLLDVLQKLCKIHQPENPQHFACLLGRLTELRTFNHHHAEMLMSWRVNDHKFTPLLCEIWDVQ
Chain of Hepatocyte nuclear factor 6 (Homo sapiens) (Q9UBC0 whole entry, looked up, the tested form may be a part): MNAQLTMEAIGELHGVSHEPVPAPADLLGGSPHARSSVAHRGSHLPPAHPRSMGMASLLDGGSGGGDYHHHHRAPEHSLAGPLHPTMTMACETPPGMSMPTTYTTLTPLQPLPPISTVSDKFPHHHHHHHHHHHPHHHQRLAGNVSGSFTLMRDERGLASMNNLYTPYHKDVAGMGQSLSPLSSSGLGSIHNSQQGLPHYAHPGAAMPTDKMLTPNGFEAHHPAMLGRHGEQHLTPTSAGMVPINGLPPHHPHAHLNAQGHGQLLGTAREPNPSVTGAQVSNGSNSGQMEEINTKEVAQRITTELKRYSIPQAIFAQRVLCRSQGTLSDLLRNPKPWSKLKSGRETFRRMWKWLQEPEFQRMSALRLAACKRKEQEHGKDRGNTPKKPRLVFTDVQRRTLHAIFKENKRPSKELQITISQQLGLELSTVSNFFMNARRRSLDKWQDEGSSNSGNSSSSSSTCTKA
Chain of Heat shock factor protein 1 (Homo sapiens) (Q00613 whole entry, looked up): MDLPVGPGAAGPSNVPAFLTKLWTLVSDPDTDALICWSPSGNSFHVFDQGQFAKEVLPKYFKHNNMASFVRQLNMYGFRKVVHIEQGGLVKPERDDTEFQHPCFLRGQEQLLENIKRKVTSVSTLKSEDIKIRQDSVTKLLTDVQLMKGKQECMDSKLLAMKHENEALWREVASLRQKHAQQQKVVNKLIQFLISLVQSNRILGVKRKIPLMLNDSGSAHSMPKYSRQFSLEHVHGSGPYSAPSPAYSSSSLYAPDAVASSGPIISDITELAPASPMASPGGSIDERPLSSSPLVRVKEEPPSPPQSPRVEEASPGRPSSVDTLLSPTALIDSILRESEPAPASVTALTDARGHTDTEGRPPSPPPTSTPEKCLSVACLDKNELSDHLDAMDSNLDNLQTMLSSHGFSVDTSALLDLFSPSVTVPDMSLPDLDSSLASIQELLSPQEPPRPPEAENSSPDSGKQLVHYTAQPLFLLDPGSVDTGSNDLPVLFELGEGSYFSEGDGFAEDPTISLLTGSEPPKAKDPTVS

For the compound `OC12N=C(c3ccccc3)SC1Cc1cc(Cl)ccc12` (configuration not stated), the outcome in test [1], in [2], in [3], in test [5], in [6] and in [7] was inactive. Moreover, the result in test [8], in test [9], in [10], in [11], in test [12] and in test [13] was inactive. The outcome in test [14], in [15], in test [16], in test [17] and in [18] was inactive. Besides, the AC50 in test [4] is 1.16 µM (active).
On to `CCCCCCCCOc1ccc(C(=O)c2ccccc2)c(O)c1`, for which the outcome in test [1], in test [2], in test [3], in test [4], in [5] and in [6] was inactive. The outcome in [8], in test [9], in test [10], in [12], in test [13] and in test [14] was inactive. Further, the result in test [15], in [16], in [17], in test [18] and in [19] was inactive.
Turning to `O=c1ccc2ccccc2o1`, the result in test [1], in [2], in test [3], in [4], in test [5] and in [6] was inactive. Moreover, the outcome in test [7], in test [8], in [9], in [10], in test [12] and in test [13] was inactive. The compound was called inactive in [14], in test [15], in test [16], in test [17], in test [18] and in test [19].
For `CC(O)CC(C)(C)O` (configuration not stated), the outcome in [1], in [2], in test [3], in test [5], in test [6] and in [8] was inactive. The compound was classed as inactive in test [9], in test [11], in test [12], in test [13], in [14] and in test [15]. In addition, the compound was called inactive in test [16], in test [17] and in test [18].
For the compound `O=C(O)Cn1c(=O)n(Cc2ccc(Br)cc2F)c(=O)c2ccc(Cl)cc21`, the outcome in test [1], in test [2], in test [3], in test [4], in test [5] and in [6] was inactive. For the same compound, the compound was classed as inactive in test [8], in test [9], in [10], in test [11], in test [12] and in [13]. The outcome in test [14], in [15], in test [16], in test [17], in test [18] and in test [19] was inactive.
Take `CCCC(=O)OCCC(C)C`: the result in test [1], in test [2], in test [3], in [4], in [6] and in [7] was inactive. Moreover, the compound was classed as inactive in test [8], in test [9], in [10], in test [11], in test [12] and in test [13]. For the same compound, the call in [14], in test [15], in [16], in test [17] and in [18] was inactive. Moreover, the AC50 in test [5] was 26.8 µM (active).
Consider `COc1cccc([C@H](O)C2CCN(CCc3ccc(F)cc3)CC2)c1OC`, for which the AC50 was 100 µM (active) in [1] and 27.4 µM (active) in test [15]. Further, the compound was called inactive in test [2], in [3], in [4], in test [5], in test [6] and in [7]. The call in [8], in [9], in test [10], in test [11], in test [12] and in test [13] was inactive. Moreover, the compound was called inactive in test [14], in test [16], in test [17] and in test [18].

For the origin of these results see PubChem BioAssay (EPA / NIEHS).
